Results filed as inconclusive are left out. A number with no mark means an inactive call. Calls of active or inactive are those of the source. Calls follow the shape of the dose curve; as a rule, active = well fitted inhibition curve with a large enough effect; inconclusive = small, poorly fitted or top-dose-only effect; inactive = flat fitted curve, though single readings scatter. Where a SMILES comes first, the peptide text is derived from it. [ ]: non-standard residue; d: D form. PhLac = O=C(O)[CH](O)Cc1ccccc1; NMeV = CN[CH](C(=O)O)C(C)C
% is scaled to controls: 0 for no effect and ±100 for the full control effect.

Sequence of Calcium and integrin-binding protein 1 (Homo sapiens) (Q99828 whole entry, looked up): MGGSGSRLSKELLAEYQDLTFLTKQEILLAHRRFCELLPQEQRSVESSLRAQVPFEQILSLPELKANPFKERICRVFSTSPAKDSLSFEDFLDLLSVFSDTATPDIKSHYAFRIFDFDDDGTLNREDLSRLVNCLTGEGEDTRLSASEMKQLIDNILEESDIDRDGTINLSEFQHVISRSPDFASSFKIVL

This assay concerns the target Calcium and integrin-binding protein 1 (Homo sapiens) (UniProt Q99828). Kind of assay: Primary qHTS for Identification of Calcium Integrin Binding Protein 1 (CIB1) Competitor (AID 1508620). Also: top concentration of the series differs between compounds. As to conditions: CIB1-GST / FITC-alphaIIb peptide fluorescence polarization; series mostly up to 57.7 µM; activity change, negative = inhibition: at the top concentration. Put shortly: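 Fluorescence polarization competition: GST-tagged CIB1 (1 uM final) preincubated with compound 15 min at room temperature, then FITC-labelled alphaIIb peptide (100 nM final) added. After 15 min at room temperature, polarization read at Ex 480/Em 540.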
As to `Cc1cc(N2CCCCC2)nc2ccccc12`, the “activity change, negative = inhibition” value is -1.75% [at 114 µM].

As to `OCCc1ccc(O[C@@H]2O[C@H](CO)[C@@H](O)[C@H](O)[C@H]2O)c(O)c1`, the “activity change, negative = inhibition” value was 1.65%.

With `C=CC1(C)CC2=CCC3C(C)(C(=O)O)CCCC3(C)C2CC1OC(C)=O` (stereo not given), the “activity change, negative = inhibition” value is -0.802%.

For the compound `CC(=O)N1c2ccccc2C2(O)CC3C(=O)NC(CC(C)C)C(=O)N3C12` (stereo not given), the “activity change, negative = inhibition” value was 0.22%.

For `CC(C)c1cc2c(c(O)c1O[C@@H]1O[C@H](CO)[C@@H](O)[C@H](O)[C@H]1O)CC1(O)CCC(O)C(C)(C)C1CC2` (stereo not given in full), the “activity change, negative = inhibition” value was -4.15%.

As to `Cc1c(CN(C)C(=O)/C=C/c2cnc3c(c2)CCC(=O)N3)oc2ccccc12`, the “activity change, negative = inhibition” value is 2.58% [at 114 µM].

On to `CCNC(=O)CCC/C=C\C[C@@H]1[C@@H](/C=C/C(O)CCc2ccccc2)[C@@H](O)C[C@@H]1O` (stereo not given in full), for which the “activity change, negative = inhibition” value is -0.263% [at 114 µM].

For the compound `CNC(=O)c1ccc2cc([C@@]3(O)CCn4cncc43)ccc2c1`, the “activity change, negative = inhibition” value is 5.13% [at 114 µM].

Take `CC(=O)OC[C@@]12[C@@H](OC(C)=O)C[C@@H](C)[C@](C)([C@@H]3C[C@H]4C=CO[C@H]4O3)[C@H]1CCC[C@]21CO1`: the “activity change, negative = inhibition” value was 2.02%.

`CC(C)=CC/C=C(/C)[C@H]1CC[C@]2(C)[C@@H]1[C@H](O)CC1[C@@]3(C)CC[C@H](O)C(C)(C)[C@@H]3[C@@H](O[C@@H]3O[C@H](CO)[C@@H](O)[C@H](O)[C@H]3O[C@@H]3O[C@@H](C)[C@H](O)[C@@H](O)[C@H]3O)C[C@]12C` (stereo not given in full): the “activity change, negative = inhibition” value is -9.48% [at 30.2 µM].

For `COc1ccc(C(=O)O[C@H]2CC(C)=CC[C@@]3(C)[C@@H](OC(C)=O)C[C@@](O)(C(C)C)[C@H]23)cc1`, the “activity change, negative = inhibition” value is -4.92%.

Take `C[C@@H]1O[C@@H](O[C@H]2[C@H](OC(=O)[C@]34CCC(C)(C)C[C@H]3C3=CCC5[C@@]6(C)C[C@H](O)[C@H](O[C@@H]7O[C@H](CO)[C@@H](O[C@@H]8O[C@H](CO)[C@@H](O)[C@H](O)[C@H]8O)[C@H](O)[C@H]7O)[C@@](C)(CO)C6[C@H](O)C[C@@]5(C)[C@]3(C)C[C@H]4O)OC[C@H](O)[C@@H]2O)[C@H](O)[C@H](O)[C@H]1O[C@@H]1OC[C@@H](O)[C@H](O[C@@H]2OC[C@](O)(CO)[C@H]2O)[C@H]1O` (stereo not given in full): the activity change, negative = inhibition is 4.23% [at 12.4 µM].

Consider `CC(=O)OC1C(O)CC(O[C@@H]2O[C@H](CO)[C@@H](O)[C@H](O)[C@H]2O)C2CCC3C(=O)OC(c4ccoc4)CC3(C)C21` (stereo not given in full), for which the “activity change, negative = inhibition” value is -6.48%.

As to `CC(C)C(C(=O)N1CCCC1C(=O)O)N(C)C(=O)C(O)Cc1ccccc1` (stereo not given) (H-[PhLac]-[NMeV]-Pro-OH; configuration not given here), the “activity change, negative = inhibition” value was 3.88%.

Turning to `COc1cc(C2Oc3c(O)cc(CCCO)cc3C2CO)ccc1O[C@H]1O[C@H](C)[C@@H](O)[C@H](O)[C@@H]1O` (stereo not given in full), the “activity change, negative = inhibition” value was 3.12%.

As for `CC1[C@@H](O)[C@@H](O)C2[C@]3(C)C(C[C@H]4OC(=O)[C@H](O)[C@]1(O)[C@@]24C)C(C)(O)C[C@H](O)[C@H]3O` (stereo not given in full), the “activity change, negative = inhibition” value is -5.08%.

For `O=C(O)CCc1cc2ccoc2cc1O[C@@H]1O[C@H](CO[C@@H]2OC[C@](O)(CO)[C@H]2O)[C@@H](O)[C@H](O)[C@H]1O`, the “activity change, negative = inhibition” value was 1.83%.

Turning to `CC1CC(O)C2(C)C(C(=O)O)=CCCC2C1(C)CCc1ccoc1` (stereo not given), the “activity change, negative = inhibition” value is -3.55%.

On to `C=CC1(C)C=C2C(O)CC3C(C)(C(=O)O)CCCC3(C)C2CC1` (stereo not given), for which the “activity change, negative = inhibition” value was 2.94%.

With `COc1ccc(C(O[C@@H]2O[C@H](CO)[C@@H](O)[C@H](O)[C@H]2O)C(CO)Oc2ccc(/C=C/CO)cc2OC)cc1O` (stereo not given in full), the “activity change, negative = inhibition” value was 4.32%.

Consider `C[C@@H]1O[C@@H](O[C@@H]2[C@@H](O)[C@@H](O)[C@H](O[C@@H]3[C@@H](O)[C@@H](O[C@]4(CO)O[C@H](CO)[C@@H](O)[C@@H]4OC(=O)/C=C/c4ccc(O)cc4)O[C@H](CO)[C@H]3OC(=O)/C=C/c3ccc(O)cc3)O[C@H]2C)[C@H](O)[C@H](O)[C@H]1O`, for which the “activity change, negative = inhibition” value is 1.94% [at 30.2 µM].

Regarding `COCCN(C)Cc1ccc2nc3sc(C(=O)N(C)C4CCCCC4)cn3c2c1`, the “activity change, negative = inhibition” value was 1.34% [at 114 µM].

In the case of `CCC(=O)NS(=O)(=O)c1ccc(-c2c(-c3ccccc3)noc2C)cc1`, the “activity change, negative = inhibition” value is 0.955% [at 114 µM].

With `Cc1cccc(-c2[nH]c(CNc3ccccc3F)nc2-c2ccc3ncnn3c2)n1`, the “activity change, negative = inhibition” value was -5.2% [at 114 µM].

As for `CC1(C)CC2C3=CCC4C5(C)CCC(OC6OC(C(=O)O)C(O)C(O)C6OC6OC(CO)C(O)C(O)C6OC6OC(CO)C(O)C(O)C6O)C(C)(CO)C5CCC4(C)C3(C)CCC2(C)C(OC2OCC(O)C(OC3OC(CO)C(O)C(O)C3O)C2O)C1O` (stereo not given), the activity change, negative = inhibition was -16.4% [at 12.4 µM].

With `CCOc1ccc(C(Nc2ccccn2)c2ccc3ccc(C)nc3c2O)cc1C` (stereo not given), the “activity change, negative = inhibition” value is -5.69% [at 114 µM].

As for `CC(C)C1=CCC(C)(O)C(OC2OC(CO)C(O)C(O)C2O)C1` (stereo not given), the “activity change, negative = inhibition” value is -10.2%.

In the case of `CCCCNC(=O)[C@@H]1Cc2ccccc2N1C(=O)[C@@H](N)CC`, the “activity change, negative = inhibition” value was -1.19% [at 114 µM].

For `C[C@]12CCC(=O)C=C1[C@@H](O)C[C@@H]1[C@@H]2[C@@H](O)C[C@@]2(C)[C@H]1CC[C@]2(O)C(=O)CO`, the “activity change, negative = inhibition” value is -3.62% [at 114 µM].

For `Cc1onc(-c2ccccc2)c1C(=O)N[C@@H]1C(=O)N2[C@@H]1SC(C)(C)[C@@H]2C(=O)O`, the Potency entry was “inactive”.

For `CC1CCCC2OC2C(=O)c2c(O)cc(O)cc2CC(=O)O1` (stereo not given), the “activity change, negative = inhibition” value is 0.49% [at 114 µM].

For the compound `COc1cc(C2c3cc(O)c(OC)cc3CC(CO)C2CO)ccc1O` (stereo not given), the “activity change, negative = inhibition” value is 1.98%.

Regarding `Cc1nnc(C(C)C)n1C1CC2CCC(C1)N2CC[C@H](NC(=O)C1CCC(F)(F)CC1)c1ccccc1` (stereo not given in full), the “activity change, negative = inhibition” value is 5.84% [at 114 µM].

For the compound `Cn1c(=O)c2nc(/C=C/c3cccc(Cl)c3)n(C)c2n(C)c1=O`, the “activity change, negative = inhibition” value is 0.519% [at 228 µM].

With `CC/C=C\C[C@H]1C(=O)C=C[C@@H]1CCCCCCCC(=O)O`, the “activity change, negative = inhibition” value is -16.9% [at 114 µM].

Take `NS(=O)(=O)OC[C@@H]1C[C@@H](n2ccc3c(N[C@H]4CCc5ccccc54)ncnc32)C[C@@H]1O`: the Potency entry was “inactive”.

For the compound `CCOC(=O)[C@H](CCc1ccccc1)CC1(C(=O)N[C@H]2CCc3ccccc3N(CC(=O)O)C2=O)CCCC1`, the “activity change, negative = inhibition” value is -2.41% [at 114 µM].

As to `CN1C(=O)N[C@@H](Cc2c[nH]c3c(Cl)cccc23)C1=O`, the “activity change, negative = inhibition” value is 1.98% [at 114 µM].

As to `CC(C)C(C#N)O[C@@H]1O[C@H](CO[C@@H]2OC[C@](O)(CO)[C@H]2O)[C@@H](O)[C@H](O)[C@H]1O` (stereo not given in full), the “activity change, negative = inhibition” value was -9.42%.

On to `OC[C@H]1O[C@@H](OC(CCCCc2ccc(O)cc2)CCc2ccc(O)cc2)[C@H](O[C@@H]2OC[C@](O)(CO)[C@H]2O)[C@@H](O)[C@@H]1O` (stereo not given in full), for which the “activity change, negative = inhibition” value was 0.0925% [at 30.2 µM].

Source of the values: PubChem BioAssay (NCATS).
